Assay results reported in the OligoGym collection.

These sequences were tested against NPSR1 (assay: pooled miR-30 sensor sort-seq; sequence = guide strand). Details: shRNA.
Further: reference of the scale not given here.

Row | Sequence | sensor-assay potency score (higher = more potent)
1 | TACCCTTCCAGTTCTCTCGTTG | 0.107
2 | TAGAGCAGCACAACCTGCAAAT | -0.941
3 | TTGCTTTTAATCCAAATAGTTC | -1.33
4 | TTTGCCTTTGAGATGAGTCCTC | 0.0754
5 | TTAAAGGAGTAGTAGAAGGAAC | -1.01

Each sequence was assayed against NR3C1 in the same assay as above. Details: shRNA.

Row | Sequence | sensor-assay potency score (higher = more potent)
6 | TAGGGTTTTATAGAAGTCCATC | -1.08
7 | TTGAAGAAAACTTTACAGCTTC | 0.56
8 | TTACATTGGTCGTACATGCAGG | -0.108
9 | TAGAATATTGACACACTTGAAT | -0.527
10 | TTCACCTACAGCTACAGTCAGG | -1.07
11 | TTGAGCGTAGTCATGATCCTCC | 0.514
12 | TAGAAAAAACTGTTCGACCAGG | -0.371
13 | TTCATCTATCAACAGGTCTGAT | -0.68
14 | TTGACAAAACCAGATCTCCATT | -1.1
15 | TTTTCTTCGAATTTTATCGATG | -1.06
16 | TGACTTATTATTGACAACGAAG | -1.46
17 | TTCAGGTTCAATAACCTCCAAC | -0.915

The sequences below were run against NR4A3 in the same assay as above. Details: shRNA.

Row | Sequence | sensor-assay potency score (higher = more potent)
18 | ATCGACAGTACTGACATCGGTT | -0.324
19 | TTGCATAGCTCTTCGACTCTCT | 0.177
20 | TGGTCTTTTAAACTGCTTGTGA | -0.937
21 | TAAACTGCTTGTGATCTTGTTG | -0.255
22 | TCTTGTTGCATAGCTCTTCGAC | -0.437
23 | TATCTGTACGGACAACTTCTTT | -1
24 | TAAGTAATGTCTGATCTTCTTT | -0.546
25 | TAATGTCTGATCTTCTTTGGGG | 0.115
26 | TTTTTCTGCACTGTTCTCTTGA | 0.598
27 | TTGAAGTACATGGAGGTGCTGG | -0.481
28 | TCCAACACTGAGACACTTCTGA | -0.139

These sequences were tested against NRGN in the same assay as above. Details: shRNA.

Row | Sequence | sensor-assay potency score (higher = more potent)
29 | TCGTCGTCCGGCTTGGAGCAGG | -0.878
30 | TTTAGCTGCGCACAGAACGAAA | -1.54
31 | TTTGCATAAACAAGAGAGCTGG | -0.297
32 | TCTTTATCTTCTTCCGCGCCAT | -0.595
33 | TATTGTTCACATTCCAACCCAG | -0.138
34 | TAGAATGTCGTCGTCCGGCTTG | -0.236
35 | TCTAGAATGTCGTCGTCCGGCT | -0.833
36 | TTGCATAAACAAGAGAGCTGGA | 0.0661
37 | TATCTTCTTCCGCGCCATGTGG | -1.11
38 | TGTCTAGAATGTCGTCGTCCGG | -1.75
39 | TTTATCTTCTTCCGCGCCATGT | -1.14
40 | TTTCTTTAAGTGAGTGTGCTTG | -0.361
